# Source: publication PMC7862700, “An all-to-all approach to the identification of sequence-specific readers for epigenetic DNA modifications on cytosine”
# What was measured:
# Experiment in all cases: DAPPL (digital affinity profiling via proximity ligation, sequencing); 10 mM Tris-HCl pH 7.5, 50 mM NaCl, 1 mM DTT, 4% glycerol, room temperature, 30 min; GST-TFs on glutathione beads, 16-mer random dsDNA library, 0.1% formaldehyde crosslink after washing; high values mean tight binding
# [1] = target: T1, FLI1 (Homo sapiens, UniProt Q01543 1-452); conditions: protein: recombinant; tags: N-terminal GST; dsDNA, one strand shown
# T1 sequence: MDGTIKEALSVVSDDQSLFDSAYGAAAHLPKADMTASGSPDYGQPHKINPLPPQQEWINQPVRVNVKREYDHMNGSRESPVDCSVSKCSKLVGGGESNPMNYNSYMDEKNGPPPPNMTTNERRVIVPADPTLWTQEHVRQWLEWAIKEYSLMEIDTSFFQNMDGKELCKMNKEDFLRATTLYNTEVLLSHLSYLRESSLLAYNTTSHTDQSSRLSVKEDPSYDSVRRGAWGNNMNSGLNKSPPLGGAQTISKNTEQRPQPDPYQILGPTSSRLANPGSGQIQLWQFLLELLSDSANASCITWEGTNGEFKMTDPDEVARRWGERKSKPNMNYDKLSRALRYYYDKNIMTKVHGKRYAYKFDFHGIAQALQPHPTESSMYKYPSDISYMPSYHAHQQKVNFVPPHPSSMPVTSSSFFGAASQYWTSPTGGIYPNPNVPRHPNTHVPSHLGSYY
# How it was run: (§1)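 A tag-only sample was pooled with DNA-barcoded human transcription factors that had been expressed in yeast as GST fusions and captured on glutathione beads. The pools were incubated for 30 min at room temperature with 200 nmole of a random double-stranded 16-mer DNA library in Tris/NaCl/DTT/glycerol buffer, then washed, crosslinked with 0.1% formaldehyde, proximity-ligated (BsaI/T4 ligase, 1 h, 37 °C), PCR-amplified and sequenced on an Illumina NextSeq500. Binding signal is each hexamer's read frequency for a factor divided by its frequency for the tag-only sample.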
# [2] = target: T2, ELK1 (Homo sapiens, UniProt P19419 1-428); conditions: protein: recombinant; tags: N-terminal GST; dsDNA, one strand shown
# T2 sequence: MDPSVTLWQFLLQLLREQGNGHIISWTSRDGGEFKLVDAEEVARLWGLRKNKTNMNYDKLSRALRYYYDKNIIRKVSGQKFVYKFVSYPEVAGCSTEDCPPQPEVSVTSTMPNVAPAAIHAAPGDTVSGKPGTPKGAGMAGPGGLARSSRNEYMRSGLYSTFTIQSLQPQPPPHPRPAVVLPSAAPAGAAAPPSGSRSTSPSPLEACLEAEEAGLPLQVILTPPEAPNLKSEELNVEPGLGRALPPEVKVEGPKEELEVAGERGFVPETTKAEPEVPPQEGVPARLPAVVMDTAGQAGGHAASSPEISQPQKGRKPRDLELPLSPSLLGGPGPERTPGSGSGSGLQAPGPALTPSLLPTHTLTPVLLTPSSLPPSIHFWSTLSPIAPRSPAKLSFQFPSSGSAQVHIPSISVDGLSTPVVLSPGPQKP
# How it was run: as §1
# [3] = target: T3, GABPA (Homo sapiens, UniProt Q06546 1-454); conditions: protein: recombinant; tags: N-terminal GST; dsDNA, one strand shown
# T3 sequence: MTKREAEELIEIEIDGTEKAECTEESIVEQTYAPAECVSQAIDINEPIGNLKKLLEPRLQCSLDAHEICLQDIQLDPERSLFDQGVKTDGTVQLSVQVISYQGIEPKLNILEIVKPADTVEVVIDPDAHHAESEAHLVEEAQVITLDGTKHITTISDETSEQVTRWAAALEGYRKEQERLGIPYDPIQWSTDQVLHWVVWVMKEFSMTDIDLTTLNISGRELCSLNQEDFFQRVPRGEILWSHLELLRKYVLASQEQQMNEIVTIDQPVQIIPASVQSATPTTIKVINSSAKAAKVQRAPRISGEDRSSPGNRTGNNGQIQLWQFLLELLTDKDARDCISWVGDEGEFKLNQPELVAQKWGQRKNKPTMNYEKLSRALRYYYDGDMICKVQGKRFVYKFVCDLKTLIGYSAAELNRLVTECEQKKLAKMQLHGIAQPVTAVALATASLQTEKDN
# How it was run: as §1
# [4] = target: T4, ERG (Homo sapiens, UniProt P11308 1-479); conditions: protein: recombinant; tags: N-terminal GST; dsDNA, one strand shown
# T4 sequence: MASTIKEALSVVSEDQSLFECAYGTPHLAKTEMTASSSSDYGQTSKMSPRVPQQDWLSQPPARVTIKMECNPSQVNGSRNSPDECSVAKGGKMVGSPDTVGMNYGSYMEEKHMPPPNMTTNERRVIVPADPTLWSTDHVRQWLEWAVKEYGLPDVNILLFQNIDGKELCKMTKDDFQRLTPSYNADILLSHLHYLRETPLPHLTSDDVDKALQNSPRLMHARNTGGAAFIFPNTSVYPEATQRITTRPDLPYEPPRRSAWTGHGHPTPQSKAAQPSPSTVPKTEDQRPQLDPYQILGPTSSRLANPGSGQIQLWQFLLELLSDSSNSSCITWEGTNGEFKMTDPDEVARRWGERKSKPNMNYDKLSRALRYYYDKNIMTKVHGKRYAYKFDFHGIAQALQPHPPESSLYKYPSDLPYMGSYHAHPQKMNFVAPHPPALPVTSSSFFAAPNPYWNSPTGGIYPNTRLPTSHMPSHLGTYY
# How it was run: as §1
# [5] = target: T5, EHF (Homo sapiens, UniProt Q9NZC4 1-300); conditions: protein: recombinant; tags: N-terminal GST; dsDNA, one strand shown
# T5 sequence: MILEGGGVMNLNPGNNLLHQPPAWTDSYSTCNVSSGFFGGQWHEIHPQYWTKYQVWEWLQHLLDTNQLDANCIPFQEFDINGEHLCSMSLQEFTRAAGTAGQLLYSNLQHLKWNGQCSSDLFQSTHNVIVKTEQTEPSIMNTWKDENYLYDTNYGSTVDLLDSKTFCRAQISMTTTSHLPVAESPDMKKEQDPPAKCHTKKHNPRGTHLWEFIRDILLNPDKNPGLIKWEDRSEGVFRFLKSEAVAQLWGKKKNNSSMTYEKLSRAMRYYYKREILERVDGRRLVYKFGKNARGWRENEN
# How it was run: as §1
# [6] = target: SPI1 (Homo sapiens, UniProt P17947 1-270); conditions: protein: recombinant; tags: N-terminal GST; dsDNA, one strand shown
# How it was run: as §1
# [7] = target: SPIB (Homo sapiens, UniProt Q01892 1-262); conditions: protein: recombinant; tags: N-terminal GST; dsDNA, one strand shown
# Chain of SPIB (Q01892 whole entry): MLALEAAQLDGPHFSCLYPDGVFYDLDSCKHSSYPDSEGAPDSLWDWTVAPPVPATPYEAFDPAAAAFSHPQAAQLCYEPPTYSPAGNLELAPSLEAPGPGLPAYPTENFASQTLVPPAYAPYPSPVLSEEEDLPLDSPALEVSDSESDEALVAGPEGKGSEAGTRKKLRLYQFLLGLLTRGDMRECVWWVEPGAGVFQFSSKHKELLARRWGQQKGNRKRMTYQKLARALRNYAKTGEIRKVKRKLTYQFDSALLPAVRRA
# How it was run: as §1
# [8] = target: T6, ELK3 (Homo sapiens, UniProt P41970 1-407); conditions: protein: recombinant; tags: N-terminal GST; dsDNA, one strand shown
# T6 sequence: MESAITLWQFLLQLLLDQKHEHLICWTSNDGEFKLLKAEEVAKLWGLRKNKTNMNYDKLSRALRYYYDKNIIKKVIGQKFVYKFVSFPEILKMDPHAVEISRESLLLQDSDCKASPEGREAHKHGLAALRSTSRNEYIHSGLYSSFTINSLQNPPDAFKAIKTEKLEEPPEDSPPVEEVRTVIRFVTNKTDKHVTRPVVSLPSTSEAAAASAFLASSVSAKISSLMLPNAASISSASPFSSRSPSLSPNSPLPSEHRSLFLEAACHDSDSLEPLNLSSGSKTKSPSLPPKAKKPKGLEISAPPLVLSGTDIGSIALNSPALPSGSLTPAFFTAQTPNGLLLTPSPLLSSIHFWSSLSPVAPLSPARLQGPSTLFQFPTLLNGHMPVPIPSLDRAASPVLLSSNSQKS
# How it was run: as §1
# [9] = target: T7, FEV (Homo sapiens, UniProt Q99581 1-238); conditions: protein: recombinant; tags: N-terminal GST; dsDNA, one strand shown
# T7 sequence: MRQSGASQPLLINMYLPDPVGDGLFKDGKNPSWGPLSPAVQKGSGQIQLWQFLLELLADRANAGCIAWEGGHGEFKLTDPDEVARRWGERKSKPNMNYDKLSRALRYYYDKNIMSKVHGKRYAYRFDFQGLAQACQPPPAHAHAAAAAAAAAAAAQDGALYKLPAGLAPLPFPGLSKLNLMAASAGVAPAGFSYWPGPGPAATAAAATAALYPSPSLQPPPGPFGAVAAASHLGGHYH
# How it was run: as §1
# [10] = target: ETV5 (Homo sapiens, UniProt P41161 1-510); conditions: protein: recombinant; tags: N-terminal GST; dsDNA, one strand shown
# Chain of ETV5 (P41161 whole entry): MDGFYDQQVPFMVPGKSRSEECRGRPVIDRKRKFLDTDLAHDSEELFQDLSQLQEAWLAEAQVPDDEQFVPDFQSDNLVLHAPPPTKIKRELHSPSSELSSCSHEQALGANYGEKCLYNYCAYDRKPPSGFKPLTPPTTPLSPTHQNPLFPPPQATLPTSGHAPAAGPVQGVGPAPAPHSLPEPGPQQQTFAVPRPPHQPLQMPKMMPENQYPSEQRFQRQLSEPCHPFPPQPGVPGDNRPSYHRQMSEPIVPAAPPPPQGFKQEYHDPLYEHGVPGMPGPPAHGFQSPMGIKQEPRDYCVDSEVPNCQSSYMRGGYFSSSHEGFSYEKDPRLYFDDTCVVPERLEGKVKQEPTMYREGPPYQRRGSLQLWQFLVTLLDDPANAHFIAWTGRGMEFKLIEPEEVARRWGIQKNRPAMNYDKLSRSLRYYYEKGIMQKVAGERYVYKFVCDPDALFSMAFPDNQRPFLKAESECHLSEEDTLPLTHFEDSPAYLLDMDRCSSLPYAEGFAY
# How it was run: as §1
# [11] = target: HSF1 (Homo sapiens, UniProt Q00613 1-529); conditions: protein: recombinant; tags: N-terminal GST; chain copies: 3; dsDNA, one strand shown
# Chain of HSF1 (Q00613 whole entry): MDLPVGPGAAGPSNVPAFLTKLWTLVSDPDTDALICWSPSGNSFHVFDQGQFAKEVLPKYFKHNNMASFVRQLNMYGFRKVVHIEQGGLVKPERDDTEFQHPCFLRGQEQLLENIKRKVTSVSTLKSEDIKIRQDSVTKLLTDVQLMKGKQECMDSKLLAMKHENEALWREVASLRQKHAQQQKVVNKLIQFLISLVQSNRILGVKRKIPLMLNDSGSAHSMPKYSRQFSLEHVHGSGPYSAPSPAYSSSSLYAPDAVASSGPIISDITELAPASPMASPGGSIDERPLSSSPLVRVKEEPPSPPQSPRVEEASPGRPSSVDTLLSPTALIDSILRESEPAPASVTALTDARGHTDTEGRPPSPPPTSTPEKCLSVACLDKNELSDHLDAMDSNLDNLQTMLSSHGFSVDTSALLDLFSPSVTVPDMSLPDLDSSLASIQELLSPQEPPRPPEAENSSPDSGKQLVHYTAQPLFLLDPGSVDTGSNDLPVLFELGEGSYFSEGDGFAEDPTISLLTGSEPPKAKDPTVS
# How it was run: as §1
# [12] = target: ELF4 (Homo sapiens, UniProt Q99607 1-663); conditions: protein: recombinant; tags: N-terminal GST; dsDNA, one strand shown
# Chain of ELF4 (Q99607 whole entry): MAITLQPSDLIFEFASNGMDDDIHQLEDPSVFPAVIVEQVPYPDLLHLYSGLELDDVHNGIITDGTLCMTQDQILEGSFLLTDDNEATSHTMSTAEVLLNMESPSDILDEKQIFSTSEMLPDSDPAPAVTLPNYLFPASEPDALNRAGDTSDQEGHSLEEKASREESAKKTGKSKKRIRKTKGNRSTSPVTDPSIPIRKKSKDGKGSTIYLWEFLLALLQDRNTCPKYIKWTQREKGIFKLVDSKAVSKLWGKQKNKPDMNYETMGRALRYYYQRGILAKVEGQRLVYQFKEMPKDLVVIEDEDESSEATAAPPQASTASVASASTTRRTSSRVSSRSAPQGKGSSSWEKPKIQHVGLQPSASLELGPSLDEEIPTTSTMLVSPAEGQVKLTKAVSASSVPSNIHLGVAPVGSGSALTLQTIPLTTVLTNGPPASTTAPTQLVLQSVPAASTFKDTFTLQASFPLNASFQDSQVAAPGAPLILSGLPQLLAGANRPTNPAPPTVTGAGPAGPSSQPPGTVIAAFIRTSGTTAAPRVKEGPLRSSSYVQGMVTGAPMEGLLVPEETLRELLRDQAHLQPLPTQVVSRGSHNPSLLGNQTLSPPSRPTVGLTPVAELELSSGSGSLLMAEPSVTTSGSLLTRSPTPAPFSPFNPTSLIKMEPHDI
# How it was run: as §1
# [13] = target: T8, ELK4 (Homo sapiens, UniProt P28324-2 1-405); conditions: protein: recombinant; tags: N-terminal GST; dsDNA, one strand shown
# T8 sequence: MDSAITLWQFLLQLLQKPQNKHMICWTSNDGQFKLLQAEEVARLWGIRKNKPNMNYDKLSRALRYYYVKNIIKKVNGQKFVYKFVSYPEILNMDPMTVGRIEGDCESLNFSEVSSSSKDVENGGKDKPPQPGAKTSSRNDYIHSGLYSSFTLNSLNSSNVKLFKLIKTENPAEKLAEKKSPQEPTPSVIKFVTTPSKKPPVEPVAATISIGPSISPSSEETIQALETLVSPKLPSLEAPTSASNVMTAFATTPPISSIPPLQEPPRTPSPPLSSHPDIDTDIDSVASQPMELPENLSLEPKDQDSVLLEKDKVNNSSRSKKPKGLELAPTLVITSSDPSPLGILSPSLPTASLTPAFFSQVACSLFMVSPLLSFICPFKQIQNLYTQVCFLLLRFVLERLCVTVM
# How it was run: as §1
# [14] = target: T9, ETV2 (Homo sapiens, UniProt O00321 1-342); conditions: protein: recombinant; tags: N-terminal GST; dsDNA, one strand shown
# T9 sequence: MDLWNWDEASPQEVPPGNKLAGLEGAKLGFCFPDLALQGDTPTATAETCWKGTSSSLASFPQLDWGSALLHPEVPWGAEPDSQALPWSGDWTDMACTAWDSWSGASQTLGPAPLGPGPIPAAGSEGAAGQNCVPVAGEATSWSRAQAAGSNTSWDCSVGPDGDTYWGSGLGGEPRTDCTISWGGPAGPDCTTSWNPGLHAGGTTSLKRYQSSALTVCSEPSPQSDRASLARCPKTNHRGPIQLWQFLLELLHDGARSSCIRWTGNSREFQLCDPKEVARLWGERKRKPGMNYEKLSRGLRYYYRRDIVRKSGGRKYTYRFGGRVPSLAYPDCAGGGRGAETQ
# How it was run: as §1
# [15] = target: T10, ELF3 (Homo sapiens, UniProt P78545 1-371); conditions: protein: recombinant; tags: N-terminal GST; dsDNA, one strand shown
# T10 sequence: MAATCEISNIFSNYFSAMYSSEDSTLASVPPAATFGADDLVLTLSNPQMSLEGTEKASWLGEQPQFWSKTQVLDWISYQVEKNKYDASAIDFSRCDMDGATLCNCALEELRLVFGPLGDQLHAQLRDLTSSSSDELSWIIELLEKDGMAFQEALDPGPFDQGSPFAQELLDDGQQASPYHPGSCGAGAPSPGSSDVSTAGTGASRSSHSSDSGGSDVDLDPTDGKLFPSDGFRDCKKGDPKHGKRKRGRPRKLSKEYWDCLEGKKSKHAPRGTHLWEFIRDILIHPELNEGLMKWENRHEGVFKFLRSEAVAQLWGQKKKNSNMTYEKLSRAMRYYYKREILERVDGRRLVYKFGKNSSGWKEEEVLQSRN
# How it was run: as §1
# [16] = target: CRX (Homo sapiens, UniProt O43186 1-299); conditions: protein: recombinant; tags: N-terminal GST; dsDNA, one strand shown
# Chain of CRX (O43186 whole entry): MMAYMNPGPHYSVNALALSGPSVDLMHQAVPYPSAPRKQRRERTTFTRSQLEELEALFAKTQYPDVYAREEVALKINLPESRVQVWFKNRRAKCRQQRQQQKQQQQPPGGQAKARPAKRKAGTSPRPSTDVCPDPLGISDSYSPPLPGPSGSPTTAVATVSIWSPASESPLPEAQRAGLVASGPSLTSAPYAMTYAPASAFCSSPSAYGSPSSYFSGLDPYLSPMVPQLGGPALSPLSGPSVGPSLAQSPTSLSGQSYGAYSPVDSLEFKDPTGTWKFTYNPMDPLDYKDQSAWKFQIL
# How it was run: as §1
# [17] = target: ETV1 (Homo sapiens, UniProt P50549 1-477); conditions: protein: recombinant; tags: N-terminal GST; dsDNA, one strand shown
# Chain of ETV1 (P50549 whole entry): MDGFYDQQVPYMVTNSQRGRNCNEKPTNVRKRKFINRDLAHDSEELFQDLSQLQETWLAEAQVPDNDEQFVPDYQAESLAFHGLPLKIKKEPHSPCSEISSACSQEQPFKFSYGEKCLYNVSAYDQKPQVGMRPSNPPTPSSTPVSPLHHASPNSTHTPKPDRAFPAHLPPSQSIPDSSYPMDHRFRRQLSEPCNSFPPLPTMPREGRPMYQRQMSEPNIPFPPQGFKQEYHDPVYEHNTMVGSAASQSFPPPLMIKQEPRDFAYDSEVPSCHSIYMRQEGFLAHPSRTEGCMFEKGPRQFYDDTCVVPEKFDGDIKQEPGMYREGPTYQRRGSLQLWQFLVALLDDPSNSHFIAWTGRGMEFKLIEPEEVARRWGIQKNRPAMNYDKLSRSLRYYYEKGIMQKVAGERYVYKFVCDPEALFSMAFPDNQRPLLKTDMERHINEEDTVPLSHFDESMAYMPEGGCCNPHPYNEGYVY
# How it was run: as §1
sequence,measurement,setting,value
TTTAGG,binding signal,[1],"1.05 fold enrichment (6-mer frequency, TF over GST control)"
same,binding signal,[2],"1.12 fold enrichment (6-mer frequency, TF over GST control)"
same,binding signal,[3],"1.11 fold enrichment (6-mer frequency, TF over GST control)"
same,binding signal,[4],"1.08 fold enrichment (6-mer frequency, TF over GST control)"
same,binding signal,[5],"1.06 fold enrichment (6-mer frequency, TF over GST control)"
same,binding signal,[6],"1.08 fold enrichment (6-mer frequency, TF over GST control)"
same,binding signal,[7],"1.15 fold enrichment (6-mer frequency, TF over GST control)"
same,binding signal,[8],"1.07 fold enrichment (6-mer frequency, TF over GST control)"
same,binding signal,[9],"1.09 fold enrichment (6-mer frequency, TF over GST control)"
same,binding signal,[10],"1.06 fold enrichment (6-mer frequency, TF over GST control)"
same,binding signal,[11],"1.25 fold enrichment (6-mer frequency, TF over GST control)"
same,binding signal,[12],"1.05 fold enrichment (6-mer frequency, TF over GST control)"
same,binding signal,[13],"1.11 fold enrichment (6-mer frequency, TF over GST control)"
same,binding signal,[14],"1.09 fold enrichment (6-mer frequency, TF over GST control)"
same,binding signal,[15],"1.09 fold enrichment (6-mer frequency, TF over GST control)"
same,binding signal,[16],"1.5 fold enrichment (6-mer frequency, TF over GST control)"
same,binding signal,[17],"1.13 fold enrichment (6-mer frequency, TF over GST control)"
